VLA-4 inh = inhibition in human VLA-4 binding assay, primary screen, VLA-4 allosteric modulator project, MLPCN library, flow cytometry, VLA-4 expressing cells; 0.2% of 330,000 active; Integrin alpha-4 (Homo sapiens), P13612; inhibition, % (about 7 µM as worked out from the volumes in the protocol); ligand binding flow cytometry; in the data active means inhibition above about 50%
Target sequence (P13612 whole entry, looked up): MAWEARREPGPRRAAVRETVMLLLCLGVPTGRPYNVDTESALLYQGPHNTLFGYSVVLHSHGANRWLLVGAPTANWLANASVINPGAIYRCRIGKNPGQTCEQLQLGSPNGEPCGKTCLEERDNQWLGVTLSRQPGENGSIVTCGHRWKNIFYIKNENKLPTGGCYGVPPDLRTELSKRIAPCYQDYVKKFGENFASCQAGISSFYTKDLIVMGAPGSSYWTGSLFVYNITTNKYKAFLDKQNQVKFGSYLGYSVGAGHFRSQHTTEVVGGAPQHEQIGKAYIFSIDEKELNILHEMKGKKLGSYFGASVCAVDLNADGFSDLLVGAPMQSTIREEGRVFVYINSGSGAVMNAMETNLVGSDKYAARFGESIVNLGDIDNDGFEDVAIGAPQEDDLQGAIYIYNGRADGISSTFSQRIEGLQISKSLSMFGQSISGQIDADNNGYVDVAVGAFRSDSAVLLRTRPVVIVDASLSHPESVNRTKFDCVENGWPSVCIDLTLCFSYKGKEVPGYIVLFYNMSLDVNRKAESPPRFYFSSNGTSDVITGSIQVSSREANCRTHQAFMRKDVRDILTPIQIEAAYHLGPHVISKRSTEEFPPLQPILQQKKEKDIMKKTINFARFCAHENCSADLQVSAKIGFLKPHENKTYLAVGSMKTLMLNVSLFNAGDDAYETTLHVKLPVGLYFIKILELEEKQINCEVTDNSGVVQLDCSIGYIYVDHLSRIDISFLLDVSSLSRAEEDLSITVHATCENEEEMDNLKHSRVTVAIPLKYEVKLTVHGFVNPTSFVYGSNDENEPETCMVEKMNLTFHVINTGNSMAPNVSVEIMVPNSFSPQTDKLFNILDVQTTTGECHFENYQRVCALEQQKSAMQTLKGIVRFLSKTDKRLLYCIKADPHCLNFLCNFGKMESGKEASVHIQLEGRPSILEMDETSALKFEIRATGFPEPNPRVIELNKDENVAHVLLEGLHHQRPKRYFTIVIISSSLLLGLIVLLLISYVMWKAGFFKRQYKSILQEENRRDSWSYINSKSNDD
MEKK2 mut-MEK5 = MEK5 binding signal on mutant MEKK2 PB1, primary screen, biochemical, multiplex bead flow cytometry, Alexa488-MEK5; percent response, % at 10 µM; 0.35% of 290,000 active; Alexa488-MEK5 binding to MEKK2 mutant; in the data active means percent response above about 24%, passing the limit was not always enough
MEKK2wt PB1 HTS = modulators of MEK5 binding to wildtype MEKK2, primary screen, biochemical, multiplex bead flow cytometry, Alexa488-MEK5; Mitogen-activated protein kinase kinase kinase 2 (Homo sapiens), Q9Y2U5; Alexa488-MEK5 binding to MEKK2 WT; actives lie on both sides; binding response (% of control), % at 10 µM; 1.1% of 290,000 active; in the data active means binding response below about 67% or above about 130%
MEKK3 PB1 HTS = modulators of MEKK3-MEK5 PB1 binding, primary screen, biochemical, wildtype MEKK3, multiplex bead flow cytometry, Alexa488-MEK5; Mitogen-activated protein kinase kinase kinase 3 (Homo sapiens), Q99759; bead-based flow cytometry, Alexa488-MEK5 binding to MEKK3; actives lie on both sides; 0 = blocked by unlabeled MEK5, 100 = vehicle; binding response (% of control), % at 10 µM; 1.4% of 290,000 active;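 active means binding response more than 3 SD above or below the average of its plate-row segment, actives on both sides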;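 further: Alexa488 bead fluorescence after subtracting the streptavidin-only scavenger bead signal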
MEKK2wt confirm = modulators of MEK5 binding to wildtype MEKK2, confirmation, biochemical, single concentration, multiplex bead flow cytometry; shares compounds with MEKK3 PB1 HTS; Alexa488-MEK5 binding to MEKK2 WT; actives lie on both sides; binding response (% of control), % at 10 µM; 2.4% of 5,900 active; AID 1892, 2009; in the data active means binding response below about 16% or above about 210%; inactive means in between
MEKK2mut confirm = mutant MEKK2 PB1-MEK5 binding signal retest – biochemical, single concentration, multiplex bead flow cytometry, confirmation. percent response, % at 10 µM. 2% of 5,900 active. shares compounds with MEKK3 PB1 HTS. Alexa488-MEK5 binding to MEKK2 mutant; in the data active means percent response mostly above about 71%, no sharp cut-off; inactive means mostly below about 38%;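 further: higher means compound restores mutant binding toward wildtype level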
MEKK3 confirm = MEKK3 wild-type PB1 binding to MEK5, inhibitors, confirmation, biochemical, bead multiplex flow cytometry, single concentration, wildtype; shares compounds with MEKK3 PB1 HTS; Alexa488-MEK5 binding to MEKK3; hits give low values; binding response (% of control), % at 10 µM; 1.8% of 5,900 active;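 active means binding response below 72% of control, or above a set upper limit, though filed actives all read lower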;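 further: 100% = DMSO only wells and 0% = binding blocked by excess unlabeled MEK5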
* hit, by the source's call; [ ] = another dose, or the depositor's remark. Most compounds without a hit are left out; they make up all but 2.2% or so of the library.

`CCN(CC)C(=O)c1c([N+](=O)[O-])c(C(C)(C)C)nn1C` gave VLA-4 inh 9.6, MEKK2 mut-MEK5 1.0, MEKK2wt PB1 HTS 111.0, MEKK3 PB1 HTS 140.0*, MEKK2wt confirm 104.0, MEKK2mut confirm 1.0 and MEKK3 confirm 106.0.
For CCN(CC)C(=O)CSc1nnc(NC(=O)CCc2ccccc2)s1 the results were VLA-4 inh -2.4, MEKK2 mut-MEK5 2.0, MEKK2wt PB1 HTS 115.0, MEKK3 PB1 HTS 156.0*, MEKK2wt confirm 143.0, MEKK2mut confirm 17.0 and MEKK3 confirm 106.0.
For Nc1ccnc(=O)[nH]1 the results were VLA-4 inh 5.6.
`CCSC1=NCCN1S(=O)(=O)c1ccccc1` gave VLA-4 inh 21.7, MEKK2 mut-MEK5 -16.0, MEKK2wt PB1 HTS 58.0, MEKK3 PB1 HTS 50.0*[inhibitor], MEKK2wt confirm 103.0, MEKK2mut confirm -2.0 and MEKK3 confirm 106.0.
Screening CCC(C)(C)n1nnnc1CN(Cc1cc2cc(OC)ccc2[nH]c1=O)C1CCCC1 returned VLA-4 inh -6.3, MEKK2 mut-MEK5 -9.0, MEKK2wt PB1 HTS 88.0, MEKK3 PB1 HTS 82.0*[inhibitor], MEKK2wt confirm 95.0, MEKK2mut confirm -2.0 and MEKK3 confirm 98.0.
For C=CCOc1ccc(C2N3CC4(CC)CN2CC(CC)(C3)C4=O)cc1 (configuration not stated) the results were VLA-4 inh -10.4, MEKK2 mut-MEK5 -5.0, MEKK2wt PB1 HTS 84.0, MEKK3 PB1 HTS 82.0*[inhibitor], MEKK2wt confirm 114.0, MEKK2mut confirm 8.0 and MEKK3 confirm 109.0.
For C#CCOCCOCCOCCNc1nc(N2CCN(C(=O)C([C@@H](C)CC)n3cc(C(N)COC(=O)C(F)(F)F)nn3)CC2)nc(N2CCN(C(=O)[C@H](CCCCN)n3cc(C(N)[C@H](C)CC)nn3)CC2)n1 (some centres not stated) the results were VLA-4 inh -2.1, MEKK2 mut-MEK5 62.0*, MEKK2wt PB1 HTS 304.0*, MEKK3 PB1 HTS 116.0, MEKK2wt confirm 237.0*, MEKK2mut confirm 86.0* and MEKK3 confirm 114.0.
`CCCCn1c(O)c(/C=C/C=C/C=Nc2ccccc2)sc1=S` gave VLA-4 inh inactive, MEKK2 mut-MEK5 -29.0, MEKK2wt PB1 HTS -5.0*, MEKK3 PB1 HTS 21.0*[inhibitor], MEKK2wt confirm 22.0, MEKK2mut confirm -27.0 and MEKK3 confirm 35.0*.
Screening COc1ccc(C(C(=O)NC2CCCC2)N(Cc2cccnc2)C(=O)c2snc(C(N)=O)c2N)cc1OC (configuration not stated) returned VLA-4 inh 0.8, MEKK2 mut-MEK5 0.0, MEKK2wt PB1 HTS 103.0 and MEKK3 PB1 HTS 100.0.
CCCn1nc(C(=O)NNC(=O)C2CSC3(C)CCC(=O)N23)c2ccccc2c1=O (configuration not stated) was read as VLA-4 inh 1.2.
For CCn1cc(CNCc2cn(-c3ccccc3C)nc2-c2ccc(OC)c(F)c2)cn1 the results were VLA-4 inh -1.4, MEKK2 mut-MEK5 -5.0, MEKK2wt PB1 HTS 103.0 and MEKK3 PB1 HTS 98.0.
Screening COc1ccc(CCNS(=O)(=O)CC23CCC(CC2=O)C3(C)C)cc1OC (configuration not stated) returned VLA-4 inh 12.7, MEKK2 mut-MEK5 29.0*, MEKK2wt PB1 HTS 118.0, MEKK3 PB1 HTS 114.0, MEKK2wt confirm 101.0, MEKK2mut confirm 0.0 and MEKK3 confirm 103.0.
For CC(NC(=O)C(=O)NN=C1CCCC1)c1ccccc1 (configuration not stated) the results were VLA-4 inh 2.3, MEKK2 mut-MEK5 -4.0, MEKK2wt PB1 HTS 95.0 and MEKK3 PB1 HTS 92.0.
Cc1cc(Nc2cccc(C(F)(F)F)c2)n2nc(C)nc2n1 was read as VLA-4 inh 10.5, MEKK2 mut-MEK5 -65.0, MEKK2wt PB1 HTS 0.0*[inhibitor], MEKK3 PB1 HTS 1.0*[inhibitor], MEKK2wt confirm 106.0, MEKK2mut confirm 9.0 and MEKK3 confirm 108.0.
`CCc1ccccc1NC(=S)N=Nc1c(O)n(C)c2ccc(S(=O)(=O)N3CCOCC3)cc12` gave VLA-4 inh -28.2, MEKK2 mut-MEK5 -2.0, MEKK2wt PB1 HTS 90.0 and MEKK3 PB1 HTS 93.0.
For CC1CCCN(CCOc2ccc3ccccc3c2Br)C1 (configuration not stated) the results were VLA-4 inh 8.3, MEKK2 mut-MEK5 37.0, MEKK2wt PB1 HTS 157.0*, MEKK3 PB1 HTS 102.0, MEKK2wt confirm 131.0, MEKK2mut confirm 17.0 and MEKK3 confirm 102.0.
Screening Cc1cccc(NCC(=O)N/N=C/c2ccc(Br)cc2)c1 returned VLA-4 inh 3.1, MEKK2 mut-MEK5 -16.0, MEKK2wt PB1 HTS 48.0, MEKK3 PB1 HTS 47.0*[inhibitor], MEKK2wt confirm 98.0, MEKK2mut confirm 2.0 and MEKK3 confirm 103.0.
Screening CCN(CC)S(=O)(=O)c1cc(C(=O)OCC(=O)Nc2cccc(C)c2C)ccc1F returned VLA-4 inh 8.1, MEKK2 mut-MEK5 0.0, MEKK2wt PB1 HTS 103.0, MEKK3 PB1 HTS 129.0*, MEKK2wt confirm 94.0, MEKK2mut confirm 1.0 and MEKK3 confirm 100.0.
For Cc1cc(C)c(C#N)c(N2CCN(c3ccccc3)CC2)n1 the results were VLA-4 inh -8.4, MEKK2 mut-MEK5 1.0, MEKK2wt PB1 HTS 103.0 and MEKK3 PB1 HTS 105.0.
For COc1ccc(NC(=O)Nc2cccc3c2O[C@H](CN(C)S(=O)(=O)c2cn(C)cn2)[C@@H](C)CN([C@H](C)CO)C3=O)cc1 the results were VLA-4 inh 7.6.
Screening CCCCCCCCCCOC(=O)Cn1c(COc2ccccc2)[n+](C)c2ccccc21 returned VLA-4 inh -10.6, MEKK2 mut-MEK5 61.0*, MEKK2wt PB1 HTS 226.0*, MEKK3 PB1 HTS 113.0, MEKK2wt confirm 230.0*, MEKK2mut confirm 84.0* and MEKK3 confirm 114.0.
Screening Clc1ccc(CN2CCCCCC2)cc1 returned VLA-4 inh 1.4, MEKK2 mut-MEK5 4.0, MEKK2wt PB1 HTS 109.0 and MEKK3 PB1 HTS 103.0.
Screening Cc1ccc2[nH]c3c(c2c1)CN(C)CC3 returned VLA-4 inh 2.6, MEKK2 mut-MEK5 16.0, MEKK2wt PB1 HTS 101.0 and MEKK3 PB1 HTS 88.0.
`COc1ccc(CCNC(=O)CN2C(=O)NC3(CCCCC3C)C2=O)cc1` (configuration not stated) gave VLA-4 inh -1.2.
CCOC(=O)/C(C#N)=C/C1=C(N2CCOCC2)C(C)(C)OCC1 was read as VLA-4 inh -70.6, MEKK2 mut-MEK5 4.0, MEKK2wt PB1 HTS 99.0 and MEKK3 PB1 HTS 99.0.

Screening results: PubChem BioAssay, NMMLSC
